BioA inh-1: BioA (M. tuberculosis) enzyme inhibition; AID 602481; inhibition, % at 9.99 µM; purified M. tuberculosis BioA enzyme, plate reader; hit rate 0.096% among 360,000; in the data active means inhibition above about 40%
Yp Topo-I inh: blocks Yersinia pestis topoisomerase I activity; activity, % at 10 µM; Y. pestis Topo-I cleavage product accumulation, plate reader; AID 504884; hit rate 0.064% among 360,000; in the data active means activity above about 50%, passing the limit was not always enough
Mtb hypoxia inh: reduces hypoxia-regulated biosensor signal in M. tuberculosis; M. tuberculosis hypoxia-regulated fluorescent reporter, fluorescence; fluorescence inhibition, % (test concentration not listed); hit rate 0.1% among 300,000; in the data active means fluorescence inhibition mostly above about 23%, no sharp cut-off; inactive means mostly below about 17%
TcdB inh: inhibitors of Clostridioides difficile toxin B glycohydrolase; TcdB glycohydrolase enzymatic assay, plate reader; AID 652162; P18177; inhibition, % at 9.99 µM; hit rate 0.24% among 350,000; in the data active means inhibition above about 10%
Sa RN4220 lethal: S. aureus RN4220 growth inhibition; inhibition, % (no concentration beside the values); hit rate 0.33% among 330,000; OD600, 16 h; in the data active means inhibition above about 85%;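 further: plate controls were untreated cells for no effect and reference antibiotic for full effect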
Sa ugtP lethal: compounds lethal to S. aureus RN4220 ugtP deletion mutant. AID 1259309. OD600 growth, 16 h. hit rate 0.54% among 330,000. growth inhibition, % (concentration not given with the values); in the data active means growth inhibition above about 68%;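 further: plate controls were untreated wells for no effect and antibiotic for full effect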
BioA inh-2: blocks M. tuberculosis BioA aminotransferase; shares compounds with BioA inh-1; purified BioA enzyme, plate reader, dose response; max activity, %; 310 tested, under 10 active; AID 651679;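 further: top concentration of the dilution series was 10 µM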
Target sequence (P9WQ81 whole entry, looked up): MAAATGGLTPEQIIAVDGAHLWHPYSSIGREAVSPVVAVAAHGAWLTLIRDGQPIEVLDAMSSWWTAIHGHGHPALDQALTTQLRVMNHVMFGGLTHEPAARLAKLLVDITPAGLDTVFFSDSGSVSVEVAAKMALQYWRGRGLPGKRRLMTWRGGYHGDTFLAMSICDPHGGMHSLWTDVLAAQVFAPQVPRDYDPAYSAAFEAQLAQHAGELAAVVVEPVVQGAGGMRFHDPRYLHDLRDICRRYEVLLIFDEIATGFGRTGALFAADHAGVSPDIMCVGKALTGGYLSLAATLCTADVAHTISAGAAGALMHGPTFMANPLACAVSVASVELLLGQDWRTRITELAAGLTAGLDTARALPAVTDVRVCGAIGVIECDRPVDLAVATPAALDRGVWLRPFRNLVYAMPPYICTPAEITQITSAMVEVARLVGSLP
HepG2 tox 2: HepG2 viability loss; shares compounds with BioA inh-1; 310 tested, under 10 active; max activity, %; HepG2 cytotoxicity, plate reader
3T3 cytotox 5: kills NIH3T3 cells; 310 tested, under 10 active; shares compounds with BioA inh-1; activity change, negative = cytotoxicity, % at 26 µM; AID 651900; NIH3T3 cytotoxicity, plate reader
Numbers without * were called inactive. This is a sample that favours compounds with a hit; in the whole collection about 0.75% have one here. Unless noted, how the calls were made is not given here.

For CN1CCC(Oc2ccccc2Sc2ccc(C(F)(F)F)cc2)CC1 the results were Yp Topo-I inh -4.1, Mtb hypoxia inh 18.6, TcdB inh 0.4, Sa RN4220 lethal 3.9 and Sa ugtP lethal -0.1.
CCc1ccc2c(c1)C1(NN=C(c3ccc(C)cc3)S1)C(=O)N2 (centres undefined) was read as BioA inh-1 -0.4, Yp Topo-I inh 5.6, Sa RN4220 lethal 45.9 and Sa ugtP lethal 43.8.
`Cc1nc2nc(SCC(=O)N3CCC4(CC3)OCCO4)nn2c(C)c1Cc1ccccc1` gave BioA inh-1 74.0*, Yp Topo-I inh 22.8, Mtb hypoxia inh 6.7, Sa RN4220 lethal 1.5, Sa ugtP lethal -0.1, BioA inh-2 -8.9, HepG2 tox 2 25.1 and 3T3 cytotox 5 7.8.
Screening COc1cc(C=NN=C(N)N)ccc1OCc1ccccc1Cl returned Mtb hypoxia inh -3.9, Sa RN4220 lethal -13.3 and Sa ugtP lethal -28.9.
Screening Cc1ccc(C2C3C(=O)N(c4ccccc4)C(=O)C3[C@]3(C)C(=O)N(Cc4ccc(-c5ccccc5)cc4)CC(=O)N23)o1 (some centres undefined) returned Mtb hypoxia inh 16.0, Sa RN4220 lethal 7.6 and Sa ugtP lethal 5.7.
O=C(NC1CCCc2c1cnn2-c1cc(F)cc(F)c1)c1ccc[n+]([O-])c1 (centres undefined) was read as BioA inh-1 64.6*, Yp Topo-I inh -0.6, Mtb hypoxia inh 11.4, TcdB inh -0.1, Sa RN4220 lethal 1.4, Sa ugtP lethal 1.7, BioA inh-2 3.5, HepG2 tox 2 -7.2 and 3T3 cytotox 5 -1.7.
For CC(C)(C)OC(=O)CNC(=O)c1[nH]cnc1C(=O)Nc1ccc(CNC(=O)OC(C)(C)C)cc1 the results were BioA inh-1 -1.8, Yp Topo-I inh -0.1, Mtb hypoxia inh 1.5, TcdB inh -0.8, Sa RN4220 lethal 6.9 and Sa ugtP lethal 2.4.
Cc1nc2nc(SCC(=O)N3CCOCC3)nn2c(C)c1Cc1c(F)cccc1Cl was read as BioA inh-1 93.9*, Yp Topo-I inh 21.7, Mtb hypoxia inh 10.1, Sa RN4220 lethal -1.0, Sa ugtP lethal 3.0, BioA inh-2 -9.3, HepG2 tox 2 -6.8 and 3T3 cytotox 5 -13.1.
Screening Cc1ccccc1S(=O)(=O)NCC[C@H]1CC[C@@H](NC(=O)Nc2cccc(F)c2)[C@H](CO)O1 returned BioA inh-1 46.4*, TcdB inh 1.1, BioA inh-2 -4.7, HepG2 tox 2 inactive and 3T3 cytotox 5 -0.3.
Screening CCCCCn1c(CN2CCN(C(=O)c3ccco3)CC2)nc2c1c(=O)n(C)c(=O)n2C returned BioA inh-1 7.0, Yp Topo-I inh 30.3, Mtb hypoxia inh 0.8, TcdB inh 3.2, Sa RN4220 lethal -14.0 and Sa ugtP lethal -7.0.
S=c1[nH]nc(COc2ccccc2)n1N=Cc1ccco1 was read as Mtb hypoxia inh 3.9, Sa RN4220 lethal 4.5 and Sa ugtP lethal 3.7.
Screening CCOC(=O)C1C2COc3cc(OC)ccc3C2N2C(=O)CN(CC3CCCO3)C(=O)[C@@]12C (some centres undefined) returned Mtb hypoxia inh 20.1, Sa RN4220 lethal 8.0 and Sa ugtP lethal 1.9.
`CC(=O)N1N=C(c2ccc(Cl)cc2)CC1c1ccc([N+](=O)[O-])cc1` (centres undefined) gave BioA inh-1 4.1, Yp Topo-I inh 1.0, Mtb hypoxia inh -3.0, TcdB inh -0.1, Sa RN4220 lethal -1.1 and Sa ugtP lethal 5.9.
For Cc1ccc(Cc2c(C)nc3nc(SCC(=O)NCCCN4CCCCC4)nn3c2C)cc1 the results were BioA inh-1 54.1*, Yp Topo-I inh 11.8, Mtb hypoxia inh 1.3, TcdB inh -0.8, Sa RN4220 lethal -1.1, Sa ugtP lethal 12.3, BioA inh-2 -2.4, HepG2 tox 2 -12.4 and 3T3 cytotox 5 9.9.
Screening COc1ccc2c(c1)c(C(=O)CN1CCC3(CC1)OCCO3)c(C)n2Cc1ccccc1 returned BioA inh-1 59.4*, Yp Topo-I inh 16.7, Sa RN4220 lethal -3.9, Sa ugtP lethal 2.5, BioA inh-2 -6.2, HepG2 tox 2 -7.7 and 3T3 cytotox 5 -9.9.
